Measurements as given in the supplement of paper PMC11732987, “Enantioselective OTUD7B fragment discovery through chemoproteomics screening and high-throughput optimisation” (Communications Chemistry, 2025).

Legend:
Assay in all cases: log2 ratio of Biotin-Ahx-Ub-VS probe labelling (fragment/DMSO); higher = less target engagement (more negative = stronger competition), active = hit call of the paper (q ≤ 0.05, log2 ratio ≤ -1)
Settings in all cases: compound concentration: 200 uM; treatment time: 3 h
USP19 = target: T1, USP19 (UniProt O94966)
T1 sequence (whole entry): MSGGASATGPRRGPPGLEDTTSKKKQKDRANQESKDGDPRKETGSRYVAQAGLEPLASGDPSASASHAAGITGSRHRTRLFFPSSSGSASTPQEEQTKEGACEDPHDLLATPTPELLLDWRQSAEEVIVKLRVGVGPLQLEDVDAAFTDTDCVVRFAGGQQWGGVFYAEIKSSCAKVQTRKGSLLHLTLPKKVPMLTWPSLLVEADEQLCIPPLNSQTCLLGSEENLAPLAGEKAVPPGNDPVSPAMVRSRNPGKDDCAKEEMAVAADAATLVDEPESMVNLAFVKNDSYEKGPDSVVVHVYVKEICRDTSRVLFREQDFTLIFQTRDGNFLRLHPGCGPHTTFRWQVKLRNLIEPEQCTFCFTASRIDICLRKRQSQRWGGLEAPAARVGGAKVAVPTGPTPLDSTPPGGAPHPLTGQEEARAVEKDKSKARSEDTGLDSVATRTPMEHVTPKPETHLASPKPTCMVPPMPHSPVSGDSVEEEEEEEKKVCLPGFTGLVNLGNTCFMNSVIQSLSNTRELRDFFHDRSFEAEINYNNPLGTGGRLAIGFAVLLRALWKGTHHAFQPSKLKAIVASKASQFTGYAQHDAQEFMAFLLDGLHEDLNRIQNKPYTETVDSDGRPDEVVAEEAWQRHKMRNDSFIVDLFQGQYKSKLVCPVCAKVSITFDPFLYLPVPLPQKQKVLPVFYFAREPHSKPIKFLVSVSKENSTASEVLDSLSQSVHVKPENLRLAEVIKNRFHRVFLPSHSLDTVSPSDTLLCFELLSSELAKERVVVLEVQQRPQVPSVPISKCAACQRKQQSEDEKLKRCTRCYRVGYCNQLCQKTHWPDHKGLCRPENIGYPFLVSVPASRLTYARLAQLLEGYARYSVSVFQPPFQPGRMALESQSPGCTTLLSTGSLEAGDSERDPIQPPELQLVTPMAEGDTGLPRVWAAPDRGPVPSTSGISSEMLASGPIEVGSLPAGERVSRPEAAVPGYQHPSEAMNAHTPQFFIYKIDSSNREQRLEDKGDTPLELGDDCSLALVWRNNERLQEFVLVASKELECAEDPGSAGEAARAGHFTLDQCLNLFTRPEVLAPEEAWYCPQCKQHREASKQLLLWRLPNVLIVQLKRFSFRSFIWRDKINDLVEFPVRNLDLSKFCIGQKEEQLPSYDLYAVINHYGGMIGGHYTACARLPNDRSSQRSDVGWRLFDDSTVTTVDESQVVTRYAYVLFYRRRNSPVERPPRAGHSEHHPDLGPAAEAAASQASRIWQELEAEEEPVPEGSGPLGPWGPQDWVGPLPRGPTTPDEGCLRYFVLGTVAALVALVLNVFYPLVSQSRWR
In short: (§1)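 The table lists average log2 ratios of fragment over vehicle, from an unpaired t-test on global-median-normalised Spectronaut label-free quantities. Proteins with ≥2 unique peptides were used. Samples were HEK293T lysate (495 µg) treated in triplicate with fragment at 200 µM or vehicle for 3 h, then with Biotin-Ahx-Ub-VS (0.5 µM final) for 1 h, with labelled DUBs NeutrAvidin-enriched and run by diaPASEF LC-MS/MS.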

USP24 = USP24 (UniProt Q9UPU5)
In short: as §1

USP25 = target: T2, USP25 (UniProt Q9UHP3)
T2 sequence (whole entry): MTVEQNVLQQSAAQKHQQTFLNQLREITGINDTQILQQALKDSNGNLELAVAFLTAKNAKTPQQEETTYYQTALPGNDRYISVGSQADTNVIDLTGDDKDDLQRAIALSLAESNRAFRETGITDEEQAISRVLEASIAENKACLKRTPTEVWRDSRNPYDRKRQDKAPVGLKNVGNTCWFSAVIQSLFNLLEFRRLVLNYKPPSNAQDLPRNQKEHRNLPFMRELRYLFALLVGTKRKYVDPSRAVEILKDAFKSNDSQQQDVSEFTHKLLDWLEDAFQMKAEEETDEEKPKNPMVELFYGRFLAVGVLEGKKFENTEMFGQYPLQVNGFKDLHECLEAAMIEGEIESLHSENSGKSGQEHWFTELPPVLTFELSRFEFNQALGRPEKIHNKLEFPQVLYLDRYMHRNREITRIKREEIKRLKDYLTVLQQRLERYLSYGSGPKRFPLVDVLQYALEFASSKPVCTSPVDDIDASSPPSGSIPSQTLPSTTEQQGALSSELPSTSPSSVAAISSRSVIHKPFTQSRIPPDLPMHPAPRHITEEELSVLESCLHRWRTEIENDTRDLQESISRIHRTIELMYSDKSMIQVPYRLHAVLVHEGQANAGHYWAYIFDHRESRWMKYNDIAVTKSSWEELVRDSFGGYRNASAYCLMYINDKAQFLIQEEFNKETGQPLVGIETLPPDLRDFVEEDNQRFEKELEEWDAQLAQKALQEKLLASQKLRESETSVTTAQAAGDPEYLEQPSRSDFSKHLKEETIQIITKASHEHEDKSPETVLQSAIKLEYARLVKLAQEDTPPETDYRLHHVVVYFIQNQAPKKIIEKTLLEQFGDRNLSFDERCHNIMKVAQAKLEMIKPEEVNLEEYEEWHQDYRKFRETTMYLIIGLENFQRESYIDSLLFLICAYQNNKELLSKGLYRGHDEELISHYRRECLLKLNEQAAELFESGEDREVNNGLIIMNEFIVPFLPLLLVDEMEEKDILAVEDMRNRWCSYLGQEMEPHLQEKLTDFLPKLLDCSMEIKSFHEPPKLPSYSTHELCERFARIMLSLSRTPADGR
In short: as §1

USP28 = target: T3, USP28 (UniProt Q96RU2)
T3 sequence (whole entry): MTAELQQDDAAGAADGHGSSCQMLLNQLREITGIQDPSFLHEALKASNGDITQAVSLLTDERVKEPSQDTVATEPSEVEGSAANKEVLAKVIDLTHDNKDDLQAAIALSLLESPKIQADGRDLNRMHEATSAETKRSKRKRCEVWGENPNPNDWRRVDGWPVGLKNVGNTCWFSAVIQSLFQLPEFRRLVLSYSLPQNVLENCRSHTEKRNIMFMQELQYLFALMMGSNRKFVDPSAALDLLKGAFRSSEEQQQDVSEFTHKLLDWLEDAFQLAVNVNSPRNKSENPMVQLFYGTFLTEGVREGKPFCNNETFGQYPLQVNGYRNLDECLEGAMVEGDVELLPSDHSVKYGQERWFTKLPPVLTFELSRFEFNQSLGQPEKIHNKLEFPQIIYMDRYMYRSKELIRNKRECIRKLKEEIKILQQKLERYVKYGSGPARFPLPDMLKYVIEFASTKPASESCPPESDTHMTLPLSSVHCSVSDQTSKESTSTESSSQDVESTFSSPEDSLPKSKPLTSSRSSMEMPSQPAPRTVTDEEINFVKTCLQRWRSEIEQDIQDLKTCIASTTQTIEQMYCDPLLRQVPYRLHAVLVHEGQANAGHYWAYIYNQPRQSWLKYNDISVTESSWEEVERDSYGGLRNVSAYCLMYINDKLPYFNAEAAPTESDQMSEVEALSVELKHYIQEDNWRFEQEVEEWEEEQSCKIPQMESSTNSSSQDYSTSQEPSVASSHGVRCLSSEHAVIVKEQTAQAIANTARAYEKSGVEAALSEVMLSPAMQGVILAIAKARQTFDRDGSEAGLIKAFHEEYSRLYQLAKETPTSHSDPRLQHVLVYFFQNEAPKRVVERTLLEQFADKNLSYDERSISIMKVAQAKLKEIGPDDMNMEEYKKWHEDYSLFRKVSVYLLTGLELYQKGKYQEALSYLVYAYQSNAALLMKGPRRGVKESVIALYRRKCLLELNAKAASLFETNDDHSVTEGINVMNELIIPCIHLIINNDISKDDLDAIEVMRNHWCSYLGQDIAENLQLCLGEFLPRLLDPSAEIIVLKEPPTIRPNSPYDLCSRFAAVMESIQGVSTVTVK
In short: as §1

Measured: log2 ratio of Biotin-Ahx-Ub-VS probe labelling

USP24, sequence (Q9UPU5 whole entry): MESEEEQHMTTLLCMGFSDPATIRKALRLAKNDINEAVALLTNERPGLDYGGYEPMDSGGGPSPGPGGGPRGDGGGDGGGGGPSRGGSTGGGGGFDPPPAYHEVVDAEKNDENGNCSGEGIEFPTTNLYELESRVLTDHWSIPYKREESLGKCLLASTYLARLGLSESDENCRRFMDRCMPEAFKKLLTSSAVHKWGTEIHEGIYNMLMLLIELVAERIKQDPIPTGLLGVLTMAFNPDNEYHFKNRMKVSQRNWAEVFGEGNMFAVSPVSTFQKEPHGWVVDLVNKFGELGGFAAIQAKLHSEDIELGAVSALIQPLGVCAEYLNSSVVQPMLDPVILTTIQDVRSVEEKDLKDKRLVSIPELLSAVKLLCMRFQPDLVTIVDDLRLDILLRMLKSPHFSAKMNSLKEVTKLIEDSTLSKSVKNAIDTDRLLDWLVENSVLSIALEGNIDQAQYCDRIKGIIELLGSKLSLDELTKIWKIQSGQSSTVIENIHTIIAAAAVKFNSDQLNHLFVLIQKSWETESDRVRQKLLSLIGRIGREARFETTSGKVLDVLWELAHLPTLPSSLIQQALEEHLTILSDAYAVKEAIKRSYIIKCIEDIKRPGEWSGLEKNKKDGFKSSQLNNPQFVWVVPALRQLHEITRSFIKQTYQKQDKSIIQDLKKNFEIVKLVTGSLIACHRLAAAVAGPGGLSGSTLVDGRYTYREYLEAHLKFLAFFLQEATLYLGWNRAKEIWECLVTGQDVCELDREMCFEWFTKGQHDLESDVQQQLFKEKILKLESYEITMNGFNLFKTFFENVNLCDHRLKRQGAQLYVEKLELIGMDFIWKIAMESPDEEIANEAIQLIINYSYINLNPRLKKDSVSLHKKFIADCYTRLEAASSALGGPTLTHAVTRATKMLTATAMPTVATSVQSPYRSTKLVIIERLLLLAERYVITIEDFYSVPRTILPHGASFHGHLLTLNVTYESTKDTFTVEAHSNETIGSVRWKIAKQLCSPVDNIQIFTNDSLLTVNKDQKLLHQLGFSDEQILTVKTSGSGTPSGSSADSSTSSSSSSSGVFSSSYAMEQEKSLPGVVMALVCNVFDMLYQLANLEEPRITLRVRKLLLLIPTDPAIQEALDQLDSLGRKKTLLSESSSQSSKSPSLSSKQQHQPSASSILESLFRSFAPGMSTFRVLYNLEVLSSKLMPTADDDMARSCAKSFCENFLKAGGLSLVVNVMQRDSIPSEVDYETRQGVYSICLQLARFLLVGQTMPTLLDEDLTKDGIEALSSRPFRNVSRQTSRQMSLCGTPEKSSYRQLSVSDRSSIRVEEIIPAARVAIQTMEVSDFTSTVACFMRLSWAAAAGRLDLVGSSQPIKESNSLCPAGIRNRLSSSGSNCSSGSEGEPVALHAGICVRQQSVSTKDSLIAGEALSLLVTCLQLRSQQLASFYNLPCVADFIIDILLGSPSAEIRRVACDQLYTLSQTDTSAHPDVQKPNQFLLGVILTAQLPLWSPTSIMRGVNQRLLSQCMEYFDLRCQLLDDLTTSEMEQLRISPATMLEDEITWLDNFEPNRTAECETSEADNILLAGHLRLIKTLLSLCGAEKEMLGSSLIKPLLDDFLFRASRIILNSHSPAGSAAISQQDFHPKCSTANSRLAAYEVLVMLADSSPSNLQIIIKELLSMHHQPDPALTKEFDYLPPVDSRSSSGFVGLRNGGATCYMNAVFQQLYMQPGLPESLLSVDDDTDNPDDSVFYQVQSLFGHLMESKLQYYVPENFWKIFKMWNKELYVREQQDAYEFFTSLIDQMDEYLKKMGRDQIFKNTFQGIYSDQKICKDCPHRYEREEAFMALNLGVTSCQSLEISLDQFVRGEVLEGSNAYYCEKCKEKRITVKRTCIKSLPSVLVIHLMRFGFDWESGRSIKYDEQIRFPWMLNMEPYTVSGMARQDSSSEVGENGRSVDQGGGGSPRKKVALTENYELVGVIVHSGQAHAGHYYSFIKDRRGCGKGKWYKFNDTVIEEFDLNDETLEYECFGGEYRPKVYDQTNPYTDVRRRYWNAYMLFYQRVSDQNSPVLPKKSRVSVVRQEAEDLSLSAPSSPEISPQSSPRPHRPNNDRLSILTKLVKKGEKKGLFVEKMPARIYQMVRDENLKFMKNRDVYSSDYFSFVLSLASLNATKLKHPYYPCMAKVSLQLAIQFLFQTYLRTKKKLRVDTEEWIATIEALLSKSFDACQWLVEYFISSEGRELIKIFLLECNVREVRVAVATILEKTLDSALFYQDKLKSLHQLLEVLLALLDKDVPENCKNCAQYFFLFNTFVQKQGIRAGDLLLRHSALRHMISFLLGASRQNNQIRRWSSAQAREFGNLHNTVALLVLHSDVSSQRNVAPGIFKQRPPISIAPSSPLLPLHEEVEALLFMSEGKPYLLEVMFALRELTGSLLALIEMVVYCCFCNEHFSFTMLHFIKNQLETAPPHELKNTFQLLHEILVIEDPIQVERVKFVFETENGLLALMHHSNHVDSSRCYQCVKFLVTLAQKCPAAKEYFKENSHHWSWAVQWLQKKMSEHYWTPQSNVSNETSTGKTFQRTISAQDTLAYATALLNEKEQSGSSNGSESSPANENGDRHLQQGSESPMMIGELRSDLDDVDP

CC(O)CC1CCN(C(=O)CCl)CC1 (centres undefined)
inactive: USP19 -0.322 | USP24 -0.234 | USP25 -0.398 | USP28 -0.223
